Experiment [1] in a line: NCI Yeast Anticancer Drug Screen. Data for the rad50 strain (AID 155).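 Further: 0% = growth of vehicle-only cultures of the same strain.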 As to conditions: S. cerevisiae rad50 strain growth inhibition; at 50.0 µM; stronger effect = higher value. The essentials: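 Compounds were tested on a yeast strain with an engineered DNA damage repair alteration; the reported value is growth inhibition normalised to vehicle treatment.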
Experiment [2] in a line: NCI Yeast Anticancer Drug Screen. Data for the mec2-1 strain (AID 157). As to conditions: S. cerevisiae mec2-1 strain, at 50.0 µM, stronger effect = higher value. The essentials:
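Readout is yeast growth inhibition, normalised to vehicle-treated controls, in the mec2-1 strain exposed to compound.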

Experiment [3] can be described thus: NCI Yeast Anticancer Drug Screen. Data for the sgs1 mgt1 strain (AID 161).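 Further: 0% = growth of cultures given vehicle only.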 As to conditions: S. cerevisiae sgs1 mgt1 strain, at 50.0 µM, stronger effect = higher value. The essentials: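 Yeast cells carrying a defined DNA-repair defect were exposed to test compounds. Growth inhibition was measured relative to vehicle-treated controls.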
Experiment [4] can be described thus: NCI Yeast Anticancer Drug Screen. Data for the cln2 rad14 strain (AID 165).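 Further: 0% = growth equal to vehicle treated cultures.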 Conditions: S. cerevisiae cln2 rad14 strain, at 50.0 µM, stronger effect = higher value. The essentials:
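Relative to vehicle controls, growth inhibition of compound-treated cln2 rad14 yeast was recorded.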

The nature of experiment [5]: NCI Yeast Anticancer Drug Screen. Data for the bub3 strain (AID 167). Conditions: S. cerevisiae bub3 mutant strain, at 50.0 µM, stronger effect = higher value. The essentials: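 Growth of a checkpoint-deficient yeast mutant is measured after compound exposure. Values represent inhibition relative to vehicle.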
Experiment [6] can be described thus: NCI Yeast Anticancer Drug Screen. Data for the mlh1 rad18 strain (AID 175). Conditions: S. cerevisiae mlh1 rad18 strain growth inhibition; at 50.0 µM; stronger effect = higher value. The essentials:
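Test agents were incubated with a yeast strain of defined genotype (DNA damage repair defect). Inhibition of growth was derived by comparison with vehicle-exposed cultures.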

Structures are written as SMILES. Several values for one entry are separate records, joined by “and”; a condition that tells them apart may be missing. Equal entries are not always repeated. This is part of a sample that, as a whole, favours compounds with a hit. Of some 79,000 tested, about 15% had one in any assay. Some structures have more than one record in an assay (separate samples or runs), and their calls can disagree. Activity calls are given as the source filed them. No stated cut-off is given here; in the data, active means growth inhibition above about 70%; inactive means the rest.

Take `O=C(O)CCC(=O)c1ccc2ccccc2c1`: the growth inhibition was 60% (inactive) and 8.8% (inactive) in experiment [1]; 21.6% (inactive) and 6.95% (inactive) in experiment [2]; 44.8% (inactive) and -5.7% (inactive) in experiment [3]; 11.2% (inactive) and -14.1% (inactive) in experiment [4]; 9.15% (inactive) and -23.1% (inactive) in experiment [5]; 44.2% (inactive) and 40.7% (inactive) in experiment [6].

With `C[N+](C)(C)CCO`, the growth inhibition is -16.1% (inactive) and 2.25% (inactive) in experiment [1]; -22.9% (inactive) and -8.65% (inactive) in experiment [2]; -5.85% (inactive) and -6.65% (inactive) in experiment [3]; 21.1% (inactive) and 13.4% (inactive) in experiment [4]; 16.5% (inactive) and 16.8% (inactive) in experiment [5]; 0.85% (inactive) and -2.2% (inactive) in experiment [6].

Regarding `O=C(CCc1ccccc1)CCc1ccccc1`, the growth inhibition in experiment [1] is -28.6% (inactive) and 33.6% (inactive); in experiment [2] it was -4.3% (inactive) and 4.85% (inactive); in experiment [3], 28.8% (inactive) and 7.55% (inactive); in experiment [4], -30.9% (inactive) and 27.6% (inactive); in experiment [5], 0.55% (inactive) and 35.2% (inactive); in experiment [6], -20.4% (inactive) and 26.6% (inactive).

Turning to `CCCN=C(N)C(N)=NCCC` (tested in a mixture with another compound), the growth inhibition was 0.4% (inactive) and 6.5% (inactive) in experiment [1]; -3.95% (inactive) and 7.35% (inactive) in experiment [2]; 9% (inactive) and 26.4% (inactive) in experiment [3]; -21.4% (inactive) and 7.55% (inactive) in experiment [4]; 12.6% (inactive) and 3.75% (inactive) in experiment [5]; 6.65% (inactive) and 10% (inactive) in experiment [6].

Consider `COc1ccc2c(c1OC)C(=O)N1C2=Cc2c(cc3c(c2OC)OCO3)CC1N(C)C` (configuration not stated), for which the growth inhibition in experiment [1] is 16.7% (inactive) and 30.1% (inactive); in experiment [2], -26.1% (inactive) and 33.8% (inactive); in experiment [3], 39.9% (inactive) and 57.1% (inactive); in experiment [4], 12.3% (inactive) and 13% (inactive); in experiment [5], -11.8% (inactive) and 17.6% (inactive); in experiment [6], 12.7% (inactive) and 41.2% (inactive).

Take `CC(CC(=O)O)C(C(=O)O)C(=O)O` (configuration not stated): the growth inhibition was 0.4% (inactive) and 7.6% (inactive) in experiment [1]; -25.9% (inactive) and 2.4% (inactive) in experiment [2]; -33.5% (inactive) and -16.6% (inactive) in experiment [3]; -32.2% (inactive) and 0.4% (inactive) in experiment [4]; -21.8% (inactive) and 8.7% (inactive) in experiment [5]; -18.3% (inactive) and -7.75% (inactive) in experiment [6].

Take `CCC(N)C(=O)O` (configuration not stated): the growth inhibition in experiment [1] was -0.4% (inactive) and 5.25% (inactive); in experiment [2], -31.6% (inactive) and 6.85% (inactive); in experiment [3], 1.75% (inactive) and -11.3% (inactive); in experiment [4], 8.55% (inactive) and 9.4% (inactive); in experiment [5], -9.75% (inactive) and -14.9% (inactive); in experiment [6] it was -10.8% (inactive) and -0.8% (inactive).

With `Cc1ccc(S(=O)(=O)NN=C2C(C)(C)CC2(C)C)cc1`, the growth inhibition in experiment [1] is -21.9% (inactive) and 21.2% (inactive); in experiment [2], 1.15% (inactive) and -11.8% (inactive); in experiment [3] it was 8.55% (inactive) and 6.6% (inactive); in experiment [4], 13.9% (inactive) and -23.5% (inactive); in experiment [5] it was 6.15% (inactive) and -2.85% (inactive); in experiment [6], -24.8% (inactive) and 3.65% (inactive).

On to `CC1CCC2(OC1)OC1CC3C4CCC5CC(O)CCC5(C)C4CCC3(C)C1C2C` (configuration not stated), for which the growth inhibition in experiment [1] is 22.4% (inactive) and -15.3% (inactive); in experiment [2], -29.8% (inactive) and -19.3% (inactive); in experiment [3] it was 2.45% (inactive) and -24.1% (inactive); in experiment [4], 7.15% (inactive) and 0.8% (inactive); in experiment [5], 9.4% (inactive) and -9.1% (inactive); in experiment [6], 26.8% (inactive) and -12.7% (inactive).

As to `Cc1ccc(S(=O)(=O)N(C)c2ccccc2)cc1`, the growth inhibition in experiment [1] was -18.6% (inactive) and -3.7% (inactive); in experiment [2], -50.7% (inactive) and -1.25% (inactive); in experiment [3], -0.55% (inactive) and 10.2% (inactive); in experiment [4], 1.2% (inactive) and -25.4% (inactive); in experiment [5], 11.8% (inactive) and 16.3% (inactive); in experiment [6], -10% (inactive) and 9.95% (inactive).

Regarding `C[S+](C)C`, the growth inhibition was -5.65% (inactive) and -0.05% (inactive) in experiment [1]; -7.25% (inactive) and -2.1% (inactive) in experiment [2]; -2.9% (inactive) and -2% (inactive) in experiment [3]; 9.1% (inactive) and -10% (inactive) in experiment [4]; 4.4% (inactive) and -7.1% (inactive) in experiment [5]; -18.4% (inactive) and 12.5% (inactive) in experiment [6].

Consider `C/C(=N\NC(=O)c1ccncc1)c1ccc(F)cc1`, for which the growth inhibition in experiment [1] was 3.95% (inactive) and -7.7% (inactive); in experiment [2], 9.55% (inactive) and -14.3% (inactive); in experiment [3], 4.15% (inactive) and -16.4% (inactive); in experiment [4], 3.85% (inactive) and 0.7% (inactive); in experiment [5], 5.5% (inactive) and -28.4% (inactive); in experiment [6], 14.3% (inactive) and -4.6% (inactive).

Turning to `COC1OC(COC(=O)c2ccc([N+](=O)[O-])cc2)C2OC12` (configuration not stated), the growth inhibition in experiment [1] was 7.6% (inactive) and -6.95% (inactive); in experiment [2], -7.95% (inactive) and -1% (inactive); in experiment [3], 8.7% (inactive) and 1.4% (inactive); in experiment [4], 17.2% (inactive) and 28.4% (inactive); in experiment [5], 27.2% (inactive) and -2.85% (inactive); in experiment [6], 7.95% (inactive) and 8.15% (inactive).

As for `O=C(O)Cc1ccc(C2CCC(O)CC2)cc1` (configuration not stated), the growth inhibition in experiment [1] is 2.75% (inactive) and 8.45% (inactive); in experiment [2], -5.35% (inactive) and -1.85% (inactive); in experiment [3], 3.05% (inactive) and 21.2% (inactive); in experiment [4] it was -17.8% (inactive) and -4.3% (inactive); in experiment [5] it was -0.15% (inactive) and 5.4% (inactive); in experiment [6], 0.9% (inactive) and 1% (inactive).

With `O=C1OC(=O)C2C3CCCCC3=C3CCCCC3C12` (configuration not stated), the growth inhibition is 2.7% (inactive) and 11.1% (inactive) in experiment [1]; 41.5% (inactive) and -8.4% (inactive) in experiment [2]; -3.25% (inactive) and 4.25% (inactive) in experiment [3]; 8.6% (inactive) and -9.1% (inactive) in experiment [4]; 22.2% (inactive) and 3.9% (inactive) in experiment [5]; -5.3% (inactive) and 13.6% (inactive) in experiment [6].

On to `O=C(NC(=O)c1ccccc1)NC(=O)c1ccccc1`, for which the growth inhibition was -2.6% (inactive) and -1.25% (inactive) in experiment [1]; -10% (inactive) and -14.1% (inactive) in experiment [2]; -3.35% (inactive) and 1.1% (inactive) in experiment [3]; 7.8% (inactive) and -17.6% (inactive) in experiment [4]; 8.35% (inactive) and -6.25% (inactive) in experiment [5]; -3.65% (inactive) and -45.1% (inactive) in experiment [6].

With `CC(=O)Nc1ccccc1Cl`, the growth inhibition in experiment [1] is 31.6% (inactive) and 6% (inactive); in experiment [2], 6.7% (inactive) and -9.05% (inactive); in experiment [3] it was 14.2% (inactive) and -20.4% (inactive); in experiment [4] it was 24.9% (inactive) and -20.1% (inactive); in experiment [5], 20.2% (inactive) and -15.1% (inactive); in experiment [6], -11.4% (inactive) and 21.4% (inactive).

For the molecule `Nc1cc2ccc(S(=O)(=O)O)cc2cc1S(=O)(=O)O`, the growth inhibition in experiment [1] was 44.5% (inactive) and 10.7% (inactive); in experiment [2], 14.8% (inactive) and 10.9% (inactive); in experiment [3] it was 17.6% (inactive) and -1.75% (inactive); in experiment [4], -12.3% (inactive) and -14.9% (inactive); in experiment [5] it was 8.8% (inactive) and 11.2% (inactive); in experiment [6], 29.5% (inactive) and 35.3% (inactive).

As for `NC(N)=NCCCC1NC(=O)C(Cc2ccc(O)cc2)NC1=O` (configuration not stated), the growth inhibition in experiment [1] was 15.3% (inactive) and -3.3% (inactive); in experiment [2] it was 21.8% (inactive) and -3.25% (inactive); in experiment [3] it was 48.9% (inactive) and -4.85% (inactive); in experiment [4], -5.05% (inactive) and -8.55% (inactive); in experiment [5], 38.2% (inactive) and 3.55% (inactive); in experiment [6] it was 33.2% (inactive) and -1.6% (inactive).

As to `CC(C)C1CCC(NC(=O)Nc2ccccc2)CC1` (configuration not stated), the growth inhibition in experiment [1] is 79.5% (active) and 20.6% (inactive); in experiment [2], 48.5% (inactive) and 20.3% (inactive); in experiment [3] it was 70.5% (active) and 43.2% (inactive); in experiment [4], 46.2% (inactive) and -3.5% (inactive); in experiment [5], 66.7% (inactive) and 23.6% (inactive); in experiment [6] it was 81.1% (active) and 44.8% (inactive).

For `O=C(O)/C=C/c1cccc(Cl)c1`, the growth inhibition in experiment [1] was 14.2% (inactive) and -11.2% (inactive); in experiment [2], 10.2% (inactive) and -19.9% (inactive); in experiment [3] it was 3.25% (inactive) and -12.2% (inactive); in experiment [4], -16.1% (inactive) and 13.5% (inactive); in experiment [5] it was -6.7% (inactive) and -28.2% (inactive); in experiment [6], 24.8% (inactive) and 23.6% (inactive).

Consider `CC(=O)OCC1OC(Sc2nc(-c3ccc(C)cc3)c(C#N)c(=O)n2C2OC(COC(C)=O)C(OC(C)=O)C(OC(C)=O)C2OC(C)=O)C(OC(C)=O)C(OC(C)=O)C1OC(C)=O` (configuration not stated), for which the growth inhibition in experiment [1] is 5% (inactive) and -9.15% (inactive); in experiment [2] it was 7.65% (inactive) and -9.45% (inactive); in experiment [3], -3.1% (inactive) and 20.9% (inactive); in experiment [4], -32% (inactive) and 10.2% (inactive); in experiment [5] it was 7.2% (inactive) and 20.1% (inactive); in experiment [6], -7.8% (inactive) and -34.5% (inactive).
